Measured values taken from PubChem BioAssay AID1159580 (chemical genetic matrix, 2015).
Values joined by “and” are separate entries in the source; they are usually repeats but may differ in a detail not shown here. Equal values may be shown once. Hit rate of the full screen: of about 5,500 compounds, about 2,000 (36%) were called active. Not shown: some 18% with an inconclusive outcome. Cut-off read from the data, not from the text of the source: active = normalized growth mostly below about 0.91 (no sharp cut-off); inconclusive = no clear call, values can overlap the other calls; inactive = mostly above about 0.92. The list shows a part of the results.

Assay: chemical genetic growth profiling, strain panel (AID 1159580);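 note: tested at 20 µM; growth read once vehicle control cultures reached saturation at 30 °C; 1 = growth at the plate median or of vehicle wells; lower values mean less growth of the strain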
Settings: S. cerevisiae deletion strains, growth OD

Measured: normalized growth

CCc1cc(C(N)=S)ccn1
inactive: locus YAL021C, strain ccr4, stronger effect = lower value 1 | locus YAL026C, strain drs2, stronger effect = lower value 1 | locus YAL030W, strain snc1, stronger effect = lower value 0.994 | locus YBL061C, strain skt5, stronger effect = lower value 1.01 | locus YBR009C, strain hhf1, stronger effect = lower value 1 | locus YBR021W, strain FUR4, stronger effect = lower value 1.06 | locus YBR023C, strain chs3, stronger effect = lower value 1.02 | locus YBR171W, strain sec66, stronger effect = lower value 1 | locus YBR229C, strain ROT2, stronger effect = lower value 0.953 | locus YBR231C, strain swc5, stronger effect = lower value 1.04 | locus YBR279W, strain paf1, stronger effect = lower value 1 | locus YCL011C, strain gbp2, stronger effect = lower value 1.01 | locus YCL016C, strain dcc1, stronger effect = lower value 1 | locus YCL061C, strain MRC1, stronger effect = lower value 1.01 | locus YCL069W, strain vba3, stronger effect = lower value 0.991 | locus YCR088W, strain abp1, stronger effect = lower value 1 | locus YDL005C, strain med2, stronger effect = lower value 1 | locus YDL035C, strain GPR1, stronger effect = lower value 1.01 | locus YDL040C, strain nat1, stronger effect = lower value 0.998 | locus YDL074C, strain BRE1, stronger effect = lower value 0.991 | locus YDL101C, strain DUN1, stronger effect = lower value 0.981 | locus YDL134C, strain PPH21, stronger effect = lower value 0.985 | locus YDL185W, strain tfp1, stronger effect = lower value 0.976 | locus YDL192W, strain arf1, stronger effect = lower value 0.981 | locus YDR001C, strain nth1, stronger effect = lower value 1 | locus YDR069C, strain doa4, stronger effect = lower value 0.978 | locus YDR101C, strain arx1, stronger effect = lower value 0.93 | locus YDR137W, strain rgp1, stronger effect = lower value 1.02 | locus YDR150W, strain NUM1, stronger effect = lower value 0.983 | locus YDR159W, strain sac3, stronger effect = lower value 0.953 | locus YDR162C, strain NBP2, stronger effect = lower value 1 | locus YDR195W, strain ref2 0.979 | locus YDR297W, strain sur2, stronger effect = lower value 1 | locus YDR318W, strain mcm21, stronger effect = lower value 1 | locus YDR334W, strain swr1, stronger effect = lower value 1.01 | locus YDR335W, strain msn5, stronger effect = lower value 0.996 | locus YDR388W, stronger effect = lower value 0.995 | locus YDR392W, strain spt3, stronger effect = lower value 0.938 | locus YDR502C, strain sam2, stronger effect = lower value 0.98 | locus YEL003W, strain gim4, stronger effect = lower value 0.998 | locus YEL037C, strain rad23, stronger effect = lower value 0.999 | locus YEL061C, strain CIN8 (second series), stronger effect = lower value 0.994 | locus YEL061C, strain CIN8, stronger effect = lower value 0.959 | locus YER015W, strain faa2, stronger effect = lower value 1.01 | locus YER016W, strain bim1, stronger effect = lower value 0.957 | locus YER110C, stronger effect = lower value 0.98 | locus YER111C, strain swi4, stronger effect = lower value 0.996 | locus YER155C, strain BEM2 (second series), stronger effect = lower value 0.943 | locus YER155C, strain BEM2, stronger effect = lower value 0.99 | locus YER167W, strain BCK2, stronger effect = lower value 0.994 | locus YFR010W, strain ubp6, stronger effect = lower value 1 | locus YGL078C, strain dbp3, stronger effect = lower value 0.986 | locus YGL086W, strain mad1, stronger effect = lower value 0.964 | locus YGL167C, strain pmr1, stronger effect = lower value 1 | locus YGL173C, strain kem1, stronger effect = lower value 0.995 | locus YGL227W, strain vid30, stronger effect = lower value 1.01 | locus YGL240W, strain doc1, stronger effect = lower value 0.978 | locus YGL248W, strain PDE1, stronger effect = lower value 0.989 | locus YGL253W, strain hxk2, stronger effect = lower value 1.01 | locus YGR135W, strain pre9, stronger effect = lower value 1.05 | locus YGR252W, strain gcn5, stronger effect = lower value 1.14 | locus YHR013C, strain ard1, stronger effect = lower value 1.05 | locus YHR027C, strain rpn1, stronger effect = lower value 1.01 | locus YHR030C, strain SLT2, stronger effect = lower value 0.997 and 1.11 | locus YHR079C, strain IRE1 (second series), stronger effect = lower value 0.993 | locus YHR079C, strain IRE1, stronger effect = lower value 1.08 | locus YHR094C, strain hxt1, stronger effect = lower value 0.987 | locus YHR129C, strain ARP1, stronger effect = lower value 0.991 | locus YHR142W, strain chs7, stronger effect = lower value 1.02 | locus YHR200W, strain rpn10, stronger effect = lower value 0.98 | locus YIL066C, strain RNR3, stronger effect = lower value 0.965 | locus YIL073C, strain SPO22, stronger effect = lower value 1.08 | locus YIL125W, strain kgd1, stronger effect = lower value 0.981 | locus YIR030C, strain dcg1, stronger effect = lower value 0.99 | locus YJL092W, strain hpr5, stronger effect = lower value 1.01 | locus YJL095W, strain BCK1 (second series), stronger effect = lower value 1 | locus YJL095W, strain BCK1, stronger effect = lower value 0.964 and 1.07 | locus YJL115W, strain asf1, stronger effect = lower value 1.01 | locus YJL129C, strain trk1, stronger effect = lower value 1.03 | locus YJL134W, strain LCB3, stronger effect = lower value 0.991 | locus YJL154C, strain vps35, stronger effect = lower value 0.995 | locus YJL164C, strain tpk1, stronger effect = lower value 1.02 | locus YJL166W, strain qcr8, stronger effect = lower value 1.04 | locus YJL168C, strain set2, stronger effect = lower value 0.991 | locus YJL187C, strain SWE1 (second series), stronger effect = lower value 0.941 | locus YJL187C, strain SWE1, stronger effect = lower value 1.01 | locus YJR043C, strain POL32, stronger effect = lower value 0.983
